High-throughput results as filed in PubChem BioAssay.
The list is not random: actives were taken first. Their share in the collection is about 1.5%.
GLD-1 TGE inh – GLD-1-TGE RNA interaction inhibition (C. elegans) | Q17339 | purified GLD-1 + fluorescein TGE RNA, fluorescence polarization | inhibition, % at 5.96 µM | 320,000 tested, 0.44% active;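 active = percent inhibition above a per-plate cutoff, the plate mean of test compounds plus 3 SD, cut at about 30% in these data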;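 note: 0% = DMSO wells with GLD-1 and probe and 100% = wells lacking GLD-1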
Bcl-xL primary – inhibitors of human Bcl-xL; inhibition, % at 10.9 µM; 320,000 tested, 0.7% active; AID 2129; GST-Bcl-xL / FITC-Bim BH3 peptide fluorescence polarization;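 active = inhibition above the mean of all tested compounds plus 3 SD, cutoff set per campaign, cut at about 30% in these data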;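 note: 0% = DMSO wells and 100% = unlabeled Bim-BH3 peptide competitor; inhibitors lower millipolarization by displacing the labeled peptide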
EBV gp42 inh – EBV gp42 inhibition; AID 1085; 220,000 tested, 0.42% active; Fluorescence polarization binding assay, mP read-out; Q1HVG2; inhibition, % (tested at 21.74 µM); in the data active = inhibition above about 50%
MEX-5 binding – C. elegans MEX-5 TCR-2 RNA binding activity. Q9XUB2. MEX-5/FITC-TCR2 RNA binding, fluorescence polarization; active compounds read low. activity score (negative = inhibition of binding), % at 10 µM. 300,000 tested, 0.38% active;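 active = inhibition past about -25% in most replicates, and total fluorescence under double the plate's negative control median, limit read from the data; inconclusive = replicates evenly split on the limit, or fluorescence at least double controls; inactive = too little inhibition in most replicates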;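 note: 0% = DMSO and -100% = 5 µM competing unlabeled TCR2 RNA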
Target sequence (Q9XUB2 whole entry, looked up): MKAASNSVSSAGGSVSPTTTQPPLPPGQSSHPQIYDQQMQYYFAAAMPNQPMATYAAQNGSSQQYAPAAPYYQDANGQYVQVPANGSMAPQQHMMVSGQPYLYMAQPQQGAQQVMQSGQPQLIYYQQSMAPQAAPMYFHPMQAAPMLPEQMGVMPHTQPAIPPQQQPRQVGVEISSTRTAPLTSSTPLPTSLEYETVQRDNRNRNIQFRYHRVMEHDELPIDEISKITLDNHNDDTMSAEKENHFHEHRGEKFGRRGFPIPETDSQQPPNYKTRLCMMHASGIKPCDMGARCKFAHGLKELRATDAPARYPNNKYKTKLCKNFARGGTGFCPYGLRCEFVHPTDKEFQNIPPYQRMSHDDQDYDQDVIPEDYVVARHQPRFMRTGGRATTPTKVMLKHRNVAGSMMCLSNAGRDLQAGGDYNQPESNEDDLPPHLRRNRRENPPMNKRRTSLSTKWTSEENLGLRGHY
MCL1-BIM inh – disrupts human MCL1 binding to BIM-BH3 peptide; Q07820; GST-MCL1 / FITC-Bim-BH3 fluorescence polarization; inhibition, % at 10.9 µM; 320,000 tested, 0.68% active;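 active = inhibition above the mean inhibition of all tested compounds plus 3 SD, set per campaign, cut at about 40% in these data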;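 note: 0% = DMSO wells and 100% = unlabeled Bim-BH3 peptide control; higher means more loss of mP so more displacement of Bim peptide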
E coli Lon inh – E. coli protease La inhibition. purified E. coli Lon protease, fluorescence polarization. inhibition, % at 7.94 µM. 360,000 tested, 0.42% active; in the data active = inhibition above about 13%, passing the limit was not always enough;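 note: 0% = enzyme with probe and DMSO and 100% = no enzyme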
Bcl-xL conf – counter-screen for MCL1 inhibitors: confirmation of human Bcl-xL inhibitors. inhibition, % at 10.9 µM. 1,700 tested, 54% active. shares compounds with MCL1-BIM inh. GST-Bcl-xL / FITC-Bim BH3 peptide FP binding;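 active = inhibition above a cutoff equal to the mean inhibition of all tested compounds plus 3 SD, cut at about 30% in these data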;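 note: 0% = DMSO wells and 100% = unlabeled Bim BH3 control peptide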
MCL1 inh confirm – confirmation of human MCL1 and BIM-BH3 interaction inhibitors; shares compounds with MCL1-BIM inh; GST-MCL1 / FITC-Bim-BH3 fluorescence polarization; inhibition, % at 10.9 µM; 1,700 tested, 61% active; AID 2168;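 active = inhibition above the average of all tested compounds plus 3 SD, cut at about 40% in these data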;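 note: 0% = DMSO wells and 100% = unlabeled Bim-BH3 control peptide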
* marks the source's active call; other numbers are inactive results; ? = inconclusive; . = no result shown; + = active, no number.

SMILES	GLD-1 TGE inh	Bcl-xL primary	EBV gp42 inh	MEX-5 binding	MCL1-BIM inh	E coli Lon inh	Bcl-xL conf	MCL1 inh confirm
CN=C1S/C(=C\c2ccc(SC)cc2)C(=O)N1C	3	-3	.	-1	-5	1	.	.
CCOC(=O)CSc1nc(N2CCOCC2)c2c(c1C#N)CC(C)(C)N(C)C2	73*	59*	-13	-1	56*	4	8	13
c1ccc(Nc2ccc3c4c(cccc24)CC3)cc1	-9	11	-10	-1	-14	-203	.	.
COc1ccc(C)cc1N(CC(=O)Nc1ccc(S(=O)(=O)N2CCOCC2)cc1)S(C)(=O)=O	1	5	.	1	13	8	.	.
O=c1ccc2c(-c3ccccc3)c3ccc(O)cc3oc-2c1	75*	106*	.	?	110*	.	119*	121*
Cc1cc(-c2nc3c4c5c(sc4[nH]c(=O)n3n2)CCC5)c(C)o1	-2	25	60*	-11	76*	-5	28	70*
NNc1nc(C(F)(F)F)nc2ccccc12	2	-10	-3	15	-14	3	.	.
O=C(N=C1SC2CS(=O)(=O)CC2N1c1ccc(OC(F)(F)F)cc1)C1CC1 (centres undefined)	6	10	.	-1	5	-2	.	.
Cn1c(SCC(=O)Nc2nncs2)nnc1C1CC1	9	14	.	-3	46*	-4	11	29
CC(C)CCOCC1CC2(CC(C)(c3csc(N)n3)OC2=O)C(=O)O1 (centres undefined)	2	-7	-10	2	168*	-8	3	-4
Cc1ccc(/C=C2/NC(=O)N(Cc3ccc(Br)cc3)C2=O)o1	25	21	-47	-4	46*	-12	-2	21
N=C1/C(=C\c2coc3ccccc3c2=O)C(=O)N=C2SC=CN12	51*	55*	47	?	60*	-152	61*	70*
COC(CNC(=O)c1ccc2c3c(onc13)-c1ccccc1C2=O)OC	+	+	190*	?	+	31	+	+
O=C(CSc1nc(C2CC2)nc2ccccc12)N1c2ccccc2Sc2ccc(C(F)(F)F)cc21	7	2	-10	2	47*	-9	11	14
COC(=O)c1cc2n3ccccc3c(C)c(-c3ccccc3)c-2c1C(=O)OC	86*	110*	103*	?	119*	38	111*	140*
Cc1ccc(C(=O)N/N=C\c2cc3c(cc2Br)OCO3)s1	6	1	11	-1	-15	12	.	.
CN(C)C1(CN=Cc2cc(Cl)cc([N+](=O)[O-])c2O)CCCCC1	5	8	.	1	60*	-1	-3	2
CC(=O)NCCc1nc2cc(NC(=O)c3cccc([N+](=O)[O-])c3)ccc2n1C	.	.	.	1	.	-3	.	.
Cc1ccc(C)c(NC(=O)CN(C)C(=O)c2cccc(-n3cccc3)c2)c1	3	9	.	-1	46*	-5	10	64*
CCCCc1nc(SCc2ccc([N+](=O)[O-])cc2)n[nH]1	-2	4	-21	-3	4	3	.	.
O=C(O)c1cccc(N2C(=O)c3cc([N+](=O)[O-])cc4cc([N+](=O)[O-])cc(c34)C2=O)c1	2	15	.	-10	47*	-4	21	45*
COc1ccc(Sc2ccccc2CN(C)C)cc1OC	-8	2	7	-3	-1	-8	.	.
CC1=C(C#N)C(=O)OC(C)(C)C1	63*	86*	15	-47*	100*	-2	35*	50*
CCN(CC)C(=O)C1=C(C)NC(=O)NC1c1c(F)cccc1Cl (centres undefined)	5	-4	-11	0	-1	3	.	.
CCCc1cc(=O)[nH]c(SCC(=O)c2cc(C)n(-c3c(C)n(C)n(-c4ccccc4)c3=O)c2C)n1	-1	5	-3	0	0	-1	.	.
SMILES	GLD-1 TGE inh	Bcl-xL primary	EBV gp42 inh	MEX-5 binding	MCL1-BIM inh	E coli Lon inh	Bcl-xL conf	MCL1 inh confirm
COc1ccccc1CCNC(=O)C(=O)NCC1OCCN1S(=O)(=O)c1ccc(F)cc1 (centres undefined)	-9	3	.	-2	1	-3	.	.
CCOCCCn1c(=NC(=O)c2cccs2)c(C#N)cc2c(=O)n3ccccc3nc21	55*	91*	36	?	97*	0	62*	75*
CSc1nc(C)cc(Oc2ccc(=O)[nH]n2)n1	1	2	-3	-2	4	-6	.	.
COCCNC(=S)NN(c1ccccc1)c1ccccc1	5	-2	-1	-2	1	2	.	.
COC(=O)c1c(C(=O)OC)c(-c2cccc(Cl)c2)n2c1CS(=O)C2 (centres undefined)	-3	-1	-12	2	-9	-3	.	.
Cc1cc(C=C2C(=O)CCCC2=O)c(C)n1-c1ccccc1	5	19	-3	1	24	-8	.	.
O=C(c1ccco1)N1CCCC(N2CCN(c3cccc(C(F)(F)F)c3)CC2)C1 (centres undefined)	-3	4	.	-7	5	7	.	.
Cc1cc(C2(O)C(=O)Nc3ccccc32)ccc1F (centres undefined)	5	4	.	-3	79*	-1	14	24
CC1CCN(Cc2c(O)ccc3c2O/C(=C\c2ccco2)C3=O)CC1	68*	123*	35	?	149*	1	119*	140*
O=c1[nH]c(S)c(/C=C2\C=Nc3ccccc32)s1	45*	77*	63*	-7	76*	12	86*	108*
COCOCCn1cc(CN2CCS(=O)(=O)N(Cc3ccc(-c4ccc(F)cc4)cc3)C(CC(C)C)C2=O)nn1 (centres undefined)	.	.	.	.	.	5	.	.
COC(C(=O)N1CCC(n2nccc2NC(=O)C2CC2)CC1)c1ccccc1 (centres undefined)	8	4	.	2	5	-5	.	.
O=C1SC(SCc2ccccc2)=N/C1=C\c1ccco1	6	20	-19	0	43*	-11	8	16
c1ccc(N2CCN(c3nc4ccccc4n4nnnc34)CC2)cc1	12	51*	32	5	59*	-6	38*	38
